A selection: hits, their analogues and other compounds. The true share with any hit is near 1.2%.
RPL19A TOR yeast: yeast TOR pathway RPL19A-GFP modulation. S. cerevisiae RPL19A-GFP strain, flow cytometry, 3 h; stronger effect = lower value. percent response vs DMSO, % at 10 µM. 330,000 tested, 0.3% active;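 active = percent response vs DMSO below 50%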;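 note: median channel GFP fluorescence of the barcoded RPL19A-GFP strain; ratio of sample median GFP to plate DMSO average so 100% = DMSO; lower means less RPL19A-GFP as with rapamycin TOR inhibition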
CIT2-GFP yeast: modulators of TOR pathway CIT2-GFP in S. cerevisiae; S. cerevisiae CIT2-GFP strain, flow cytometry, 3 h; 100 means same as DMSO wells; GFP response vs DMSO, % at 10 µM; 320,000 tested, 0.065% active;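 active = GFP response relative to DMSO above a set limit, near the screen mean plus 3 SD, cut at about 150% in these data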;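 note: ratio of well median GFP fluorescence to mean of DMSO wells on the plate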
Pemphigus Ab inh: inhibitors of pemphigus antibody binding to human desmoglein-3. P32926. DSG3-coupled beads, scFv-anti-DSG3-GFP binding, flow cytometry; stronger effect = lower value. binding (percent of control), % at 10 µM. 310,000 tested, 0.48% active;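 active = binding more than 3 SD below its plate's average and above zero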;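 note: hits lower antibody fragment binding to DSG3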
Target sequence (P32926 whole entry, looked up, the tested form may be a part): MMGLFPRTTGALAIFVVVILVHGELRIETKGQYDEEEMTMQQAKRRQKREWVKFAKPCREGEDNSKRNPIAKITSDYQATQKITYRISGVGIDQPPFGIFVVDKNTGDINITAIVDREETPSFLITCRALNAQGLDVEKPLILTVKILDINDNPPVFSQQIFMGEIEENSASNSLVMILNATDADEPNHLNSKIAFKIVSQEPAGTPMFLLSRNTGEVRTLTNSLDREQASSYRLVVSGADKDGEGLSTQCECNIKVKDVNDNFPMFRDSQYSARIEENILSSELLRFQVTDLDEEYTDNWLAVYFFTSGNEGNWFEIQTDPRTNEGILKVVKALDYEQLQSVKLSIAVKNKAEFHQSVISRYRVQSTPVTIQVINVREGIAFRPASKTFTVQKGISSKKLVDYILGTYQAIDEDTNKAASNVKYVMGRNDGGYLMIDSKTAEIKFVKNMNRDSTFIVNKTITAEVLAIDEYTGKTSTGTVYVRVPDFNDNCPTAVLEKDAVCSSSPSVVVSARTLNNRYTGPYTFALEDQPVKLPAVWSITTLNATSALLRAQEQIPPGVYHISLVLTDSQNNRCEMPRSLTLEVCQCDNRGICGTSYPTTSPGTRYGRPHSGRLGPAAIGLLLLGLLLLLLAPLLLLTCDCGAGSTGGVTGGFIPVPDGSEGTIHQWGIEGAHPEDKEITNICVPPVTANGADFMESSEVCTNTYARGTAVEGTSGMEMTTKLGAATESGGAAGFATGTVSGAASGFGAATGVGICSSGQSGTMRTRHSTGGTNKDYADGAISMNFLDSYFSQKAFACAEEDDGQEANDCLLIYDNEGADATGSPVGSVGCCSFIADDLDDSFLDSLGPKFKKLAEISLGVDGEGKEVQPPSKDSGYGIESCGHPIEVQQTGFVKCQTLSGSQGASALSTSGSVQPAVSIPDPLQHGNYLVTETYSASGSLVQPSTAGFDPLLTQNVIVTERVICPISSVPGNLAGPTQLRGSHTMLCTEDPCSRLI
MEP2 TOR yeast: alters MEP2-GFP fluorescence in TOR pathway yeast screen; GFP response vs DMSO, % at 10 µM; 330,000 tested, 0.51% active; S. cerevisiae MEP2-GFP strain, flow cytometry GFP, 3 h; 100% = DMSO control level;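 active = GFP response versus DMSO above a set limit, roughly screen mean plus 3 SD, cut at about 180% in these data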;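 note: median GFP fluorescence of the barcode-gated MEP2-GFP cells per well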
LAP4 TOR yeast: alters LAP4-GFP fluorescence in TOR pathway yeast screen; 320,000 tested, 0.34% active; GFP response vs DMSO, % at 10 µM; S. cerevisiae LAP4-GFP multiplex, flow cytometry GFP, 3 h; median GFP as percent of DMSO wells; AID 2023;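 active = GFP response vs DMSO above a set limit, about the screen mean plus 3 SD, cut at about 150% in these data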
AGP1 TOR yeast: alters AGP1-GFP fluorescence in TOR pathway yeast screen; 320,000 tested, 0.02% active; GFP response vs DMSO, % at 10 µM; S. cerevisiae AGP1-GFP multiplex flow cytometry, 3 h; GFP as percent of DMSO wells;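 active = GFP response relative to DMSO above a set limit, near screen average plus 3 SD, cut at about 150% in these data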;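 note: median GFP channel fluorescence of the gated AGP1 strain per well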
LAP4 cherry2: second confirmation of modulators of TOR reporter LAP4-GFP in yeast. shares compounds with LAP4 TOR yeast. S. cerevisiae LAP4-GFP strain, flow cytometry GFP, 3 h. GFP response vs DMSO, % at 10 µM. 590 tested, 20% active. AID 2621;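 active = GFP signal as percent of the solvent control above about 150%, meaning raised reporter expression, limit read from the data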;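 note: ratio of well median GFP fluorescence to plate DMSO mean so 100% = DMSO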
MEP2-GFP pick2: second confirmation of modulators of TOR reporter MEP2-GFP in yeast | shares compounds with LAP4 TOR yeast | S. cerevisiae MEP2-GFP strain, flow cytometry GFP, 3 h | GFP response vs DMSO, % at 10 µM | 590 tested, 10% active | AID 2622;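 active = GFP signal above 150% of the solvent control wells, that is a rise of more than half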;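 note: median channel GFP fluorescence of all gated yeast cells per well; ratio of median GFP to plate DMSO average so 100% = DMSO level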
RPL19A GFP CP2: second confirmation of modulators of TOR reporter RPL19A-GFP in yeast. 590 tested, 3% active. shares compounds with LAP4 TOR yeast. GFP response vs DMSO, % at 10 µM. S. cerevisiae RPL19A-GFP strain, flow cytometry GFP, 3 h; stronger effect = lower value; 100% means same as DMSO wells;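 active = under 65% GFP response relative to DMSO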;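 note: median GFP channel fluorescence per well over the all cells gate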
CIT2 GFP CP2: yeast CIT2-GFP TOR reporter modulation, second cherry pick; shares compounds with LAP4 TOR yeast; S. cerevisiae CIT2-GFP strain, flow cytometry GFP, 3 h; DMSO control wells read 100%; GFP response vs DMSO, % at 10 µM; 590 tested, 8% active;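 active = GFP response vs DMSO above about 150%, limit read from the data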;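 note: median green fluorescence per well over all gated yeast cells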
AGP1-GFP pick2: reconfirmed modulator of AGP1-GFP TOR reporter in yeast; shares compounds with LAP4 TOR yeast; S. cerevisiae AGP1-GFP strain, flow cytometry GFP, 3 h; percent response vs DMSO, % at 10 µM; 590 tested, under 10 active;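 active = over 150 percent of DMSO response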;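 note: median GFP channel fluorescence over all cells without mother daughter split; sample median GFP divided by mean DMSO control so 100% equals DMSO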
Yeast autofluor: compound is autofluorescent in yeast s288c cells; shares compounds with LAP4 TOR yeast; fluorescence change (kMESF span) at 33 µM; 610 tested, under 10 active; S. cerevisiae s288c, 520 nm autofluorescence, flow cytometry, 3 h; stronger effect = higher value; zero means same as solvent-only cells; AID 2757;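 active = fluorescence span over the dose series, or activity score, above about 33, limit read from the data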
Active calls of the source: *; nt = no result given; + = active, no number.

SMILES	RPL19A TOR yeast	CIT2-GFP yeast	Pemphigus Ab inh	MEP2 TOR yeast	LAP4 TOR yeast	AGP1 TOR yeast	LAP4 cherry2	MEP2-GFP pick2	RPL19A GFP CP2	CIT2 GFP CP2	AGP1-GFP pick2	Yeast autofluor
Cc1oc2c(c1C(=O)c1ccccc1)C(=O)C(=O)c1ccccc1-2	98.6	87.5	113.9	94.0	137.2	84.4	nt	nt	nt	nt	nt	nt
COC(=O)C(NS(=O)(=O)c1ccc(N2CCCC2=O)cc1)c1ccccc1 (configuration not stated)	101.1	95.3	113.8	98.1	98.7	104.6	nt	nt	nt	nt	nt	nt
CCOC(=O)N1CCc2c(sc(NC(=O)c3ccc(Cl)s3)c2C(N)=O)C1	86.4	77.1	nt	91.1	183.3*	87.0	125.2	96.1	99.3	112.6	95.5	nt
O=C(Nc1nnc(SCC(=O)N2CCOCC2)s1)C1CC(=O)N(c2ccccc2)C1 (configuration not stated)	97.5	91.8	117.4	104.2	97.0	101.5	nt	nt	nt	nt	nt	nt
CCOc1ccc(C(C)=O)cc1N1C(=O)C2C3C=CC(O3)C2C1=O (configuration not stated)	98.4	87.4	77.4	84.5	203.4*	78.2	nt	nt	nt	nt	nt	0.51
Cc1[nH]c(=O)c(C#N)c2c1CSC(C)(C)C2	100.0	100.7	102.0	105.7	101.3	108.3	nt	nt	nt	nt	nt	nt
CCc1ccc(/C=C2/SC(=S)N(CCC(=O)NCCCN3CCOCC3)C2=O)cc1	102.6	95.5	121.3	86.6	73.3	96.2	nt	nt	nt	nt	nt	nt
CCOC(=O)CS(=O)(=O)c1nc(-c2ccc(F)cc2)cc(C(F)(F)F)n1	93.7	80.8	100.8	104.3	172.4*	88.4	nt	nt	nt	nt	nt	0.51
CCC(=O)Oc1oc(-c2ccccc2)nc1C=Nc1ccc(C)cc1	101.4	90.3	119.8	95.6	103.0	102.0	nt	nt	nt	nt	nt	-0.5
Cc1ccc(-n2nc(C(=O)NN)c(C)c(C#N)c2=O)cc1Cl	89.6	122.9	94.9	+	102.2	58.5	101.2	97.8	97.2	108.5	101.7	nt
CCC(=O)Nc1ccc(NC(=O)c2cc3ccccc3o2)cc1	103.6	104.6	109.6	102.7	106.5	109.9	nt	nt	nt	nt	nt	0.2
Cc1c(N2C(=O)/C(=C/c3ccccc3)SC2=S)c(=O)n(-c2ccccc2)n1C	92.5	118.7	88.5	76.0	90.3	96.5	nt	nt	nt	nt	nt	nt
COC(=O)c1ccc(CSc2nc3c(c(=O)n2-c2ccc(C)cc2)SCC3)o1	80.5	96.5	100.6	101.0	171.6*	102.5	91.2	89.1	98.9	98.7	96.4	nt
O=c1c2ccccc2nc(/C=C/c2ccc([N+](=O)[O-])o2)n1CCCO	104.5	178.9*	98.6	229.8*	193.4*	80.5	300.0*	352.8*	143.3	274.8*	123.9	nt
